Where “and” joins values, the source holds several entries; their conditions need not be identical. Equal entries are not always repeated. In all, about 420,000 compounds went through this assay and about 50,000 (12%) were called active. About 26% were inconclusive and are not listed. Shown is part of a subset that was picked to be rich in actives. A call without a number means that no potency is given here. Values without a mark were called inactive. Calls follow the shape of the dose curve; as a rule, active = well fitted inhibition curve with a large enough effect; inconclusive = small, poorly fitted or top-dose-only effect; inactive = flat fitted curve, though single readings scatter.
Potency is read from the fitted curve at half-maximal effect.

This assay is described as follows: qHTS for Inhibitors of human tyrosyl-DNA phosphodiesterase 1 (TDP1): qHTS in cells in presence of CPT. Also: nearly all actives have a fitted effect of over 55% in size. The note with it: chicken DT40 Tdp1-/-;hTDP1 cells + 20 nM CPT, ATP luminescence, 48 h; series mostly up to 46.2 µM. An excerpt:
Human tyrosyl-DNA phosphodiesterase 1 (TDP1) is a novel repair gene, and we propose to use it as a new target for anticancer drug development. TDP1 is not an essential protein, but under treatment with topoisomerase I poison (camptothecin: CPT), TDP1 works as a critical factor for cell survival. To directly identify novel TDP1 inhibitors active in a cellular environment, we have knocked-out the Tdp1 gene in chicken DT40 cells (Tdp1-/-) and generated a complemented counterpart cells that contains a stable transfection of the human TDP1 gene (Tdp1-/-;hTDP1 cells). For the primary screen, Tdp1-/-;hTDP1 cells will be exposed to small molecules in the presence or absence of CPT, and their growth kinetics will be evaluated after 48 hours by measuring ATP activity. […] The hit compounds will then be evaluated in the presence or absence of CPT using Tdp1-/- cells. […] In tertiary assays, biochemical gel-based assays will be used to assess whether the hit compounds specifically target TDP1. To this end, we have screened this cell line against the MLSMR in two primary screens. In one screen we add CPT and in the other we screen in the absence of CPT; this AID represents the screen where CPT was present. NIH Chemical Genomics Center [NCGC] NIH Molecular Libraries Probe Centers Network [MLPCN] MLPCN Grant: MH095538 Assay Submitter (PI): Yves Pommier, NCI
DT40-hTDP1 cells with 20 nM Camptothecin (add 20 microL of 1 mM CPT stock in 1 L of cell culture medium) were dispensed at 400 cells/5microL/well in tissue culture treated 1536-well white wall/solid bottom assay plates (Greiner Bio-One North America, NC, U.S.A.) using a Multidrop Combi 8 channel dispenser (Thermo Fisher, Waltham, MA, USA). 23 nL compounds and controls were transferred using the pin tool (Kalypsys, San Diego, CA, USA) to the assay plates. The assay plates were then incubated at 37 masculineC for a minimum 48 hr. Three microL of Cell Titer Glo solution was added to the plates and incubated at RT in dark for 30 min. Luminescence was read using ViewLux (Perkin Elmer) with 1 sec exposure slow speed, high gain and 2x binning.
A general note: Quantitative high-throughput screening tests each substance at several concentrations.
Consider `OC(CNC1CCCCC1)c1ccccc1` (centres undefined), for which the Potency result was “inactive”. Turning to `CN(C)C(=O)Oc1cc(OC(=O)N(C)C)cc(C(O)CNC(C)(C)C)c1` (centres undefined), the Potency result is “inactive”.

For the compound `c1ccc2sc(C3CCCNC3)nc2c1` (centres undefined), the Potency entry was “inactive”. As for `COc1ccccc1N=Nc1c(O)[nH]c(=S)[nH]c1=O`, the Potency entry is “inactive”. Regarding `O=c1[nH]c(O)c(C=Nc2cc(F)cc(F)c2)c(=O)[nH]1`, the Potency entry was “inactive”. For `c1ccc2sc(SNC3CCCCC3)nc2c1`, the Potency result is “inactive”. Consider `CC[N+](CC)(CC)CCCCCCCCCC[N+](CC)(CC)CC`, for which the Potency entry was “inactive”. On the same count and under the same terms, next, `COc1ccc2[nH]c3c(c2c1)CCN[C@H]3C`: “inactive”; `CCCCCCCCCCCCn1ccc(=N)cc1`: 0.461 µM (active); `O=c1c2ccccc2nc(/C=C/c2ccco2)n1-c1ccccc1O`: 14.6 µM (active).

Regarding `CNC(=O)O/N=C(\N)Cc1csc2ccccc12`, the Potency result was “inactive”. With `COC(=O)COc1cc(C)cc2oc(=O)c3c(c12)CCCC3`, the Potency entry is “inactive”. As to `N#Cc1c(Cl)c(Cl)c(Cl)c(C#N)c1Cl`, the Potency was 178 nM (active) and 651 nM (active). With `C[C@@]1([C@@H](NP(=O)(c2ccccc2)c2ccccc2)c2ccccc2)C[C@H]1CCO`, the Potency is 9.2 µM (active). Consider `CC1CCCCN1Cc1cccnc1` (centres undefined), for which the Potency result is “inactive”. Regarding `CC(C)c1c(CN(C)C(C)Cc2ccccc2)n(C)n(-c2ccccc2)c1=O` (centres undefined), the activity change, negative = growth inhibition is 18.3% [at 21.1 µM]. Turning to `CCOC(=O)C1(Cc2ccc(Cl)cc2)CCN(C(C)CCn2cccn2)CC1` (centres undefined), the Potency entry was “inactive”. In the case of `CC(C)N(CC#CCC1(O)c2ccccc2-c2ccccc21)C(C)C`, the Potency result is “inactive”.

In the case of `Cc1nc2nc(C)c(CCC(=O)N3CCC4(CC3)OCCO4)c(C)n2n1`, the Potency entry is “inactive”. Consider `CC(C)(C)[C@]1(O)C[C@@H]2OC(=O)C[C@@]23C(=O)O[C@@H]2OC(=O)[C@H](O)[C@]213`, for which the Potency result was “inactive”. With `CCCCC(=O)N/N=C/c1c(O)n(CC)c(=S)n(CC)c1=O`, the Potency is 18.4 µM (active). For the compound `O=C(Cc1ccccc1[N+](=O)[O-])N1CCN(Cc2ccc3c(c2)OCO3)CC1`, the Potency entry is “inactive”. In the case of `CCC(=NCCCO)c1c(O)n(-c2ccc(OC)cc2)c(=O)[nH]c1=O`, the Potency result is “inactive”. On to `O=C1NC(=O)C(C/C=C/c2ccccc2)C(=O)N1`, for which the Potency entry is “inactive”. As to `Cc1ccc(C)c(NC2=NCCCS2)c1`, the Potency entry was “inactive”. Regarding `COc1cc(C[C@H](C)N)c(OC)cc1Br`, the Potency result is “inactive”. Take `N[C@@H](Cc1c[nH]c2ccccc12)c1nnc(SCc2c(F)cccc2Cl)o1`: the Potency entry was “inactive”.

Take `Cn1c(O)c(C=Nc2ccc3c(c2)CCC3)c(=O)n(C)c1=O`: the Potency result was “inactive”. Regarding `CN(Cc1cccc2ncccc12)C(=O)c1cnn(-c2nccc(-c3ccccc3F)n2)c1C1CC1`, the Potency is 5.17 µM (active). For the compound `CCOC(=O)C(O)(c1ccc(N=Cc2ccccc2O)c(C)c1)C(F)(F)F` (centres undefined), the Potency result is “inactive”. Turning to `CC(C)c1ccc(OCC(=O)N2CCN(C)CC2)c(Br)c1`, the Potency result is “inactive”. Take `Nc1ccc(C(=O)N/N=C2/CN3CCC2CC3)cc1`: the Potency result is “inactive”. The same measure, in the same setting: next, `CN(C)C(=O)Oc1ccc2c(c1)O/C(=C\c1ccccc1)C2=O`: “inactive”; `CC(C(=O)Nc1ccc(Cl)cc1Cl)N1CC=C(c2ccccc2)CC1` (centres undefined): “inactive”; `O=C1NCN(c2ccccc2)C12CCN(C(c1cccs1)c1nnnn1C1CCCCC1)CC2` (centres undefined): 16.4 µM (active). For `NC(=O)Nc1cccc(C(F)(F)F)c1`, the Potency result was “inactive”. On to `COC(=O)C1=C(c2ccc(F)cc2OCc2ccccc2)C[C@@H]2CC[C@H]1N2C(=O)NCc1ccc(OC)c(OC)c1`, for which the Potency was 18.4 µM (active). For `CCOCCCNC(=O)c1c(NC(=O)c2nc(SC)ncc2Cl)sc2c1CCCC2`, the Potency is 6.51 µM (active). Turning to `CC(C)n1c(=O)c(C=Nc2ccc(Br)cc2)c(O)n(Cc2ccco2)c1=O`, the Potency entry is “inactive”.

`CCc1ccccc1NC(=O)c1sc2nc3c(cc2c1N)CN(Cc1ccccc1)CC3`: the Potency was 7.31 µM (active). In the case of `COC(=O)C1=C(c2ccc(Cl)c(C(F)(F)F)c2)C[C@@H]2CC[C@H]1N2C(=O)NC1CC1`, the Potency was 14.6 µM (active). On to `O=c1[nH]c(=O)n(CCc2ccc(F)cc2)c(O)c1/C=N/N1CCCCC1`, for which the Potency entry is “inactive”. Turning to `Clc1cccc(Cl)c1Cl`, the Potency result was “inactive”.

With `CCOP(=O)(OCC)C(Cc1ccccc1)N=C(c1ccccc1)c1ccccc1` (centres undefined), the Potency is 16.4 µM (active). As to `CC[C@H]1CN2CCc3cc(OC)c(OC)cc3[C@@H]2C[C@@H]1C[C@H]1NCCc2cc(OC)c(OC)cc21`, the Potency is 188 nM (active) and 146 nM (active).

As to `COc1ccccc1C(=O)N[C@@H]1c2ccccc2C2(CCN(Cc3nc(C(C)C)cs3)CC2)[C@H]1O`, the Potency is 2.06 µM (active). With `CC1C(=O)OC2CCN3CC=C(COC(=O)C(C)(O)C1(C)O)C23` (centres undefined), the Potency was 5.8 µM (active). In the case of `O=C1NC(=O)N(Cc2ccco2)C(=O)/C1=C\c1cccn1CCOc1ccccc1`, the Potency entry was “inactive”.

Regarding `CC(=O)N1CN2CN(C(C)=O)CC(C(=O)c3ccc(Br)cc3)(C2)C1`, the Potency entry was “inactive”.
